We go through 13 compounds from PubChem BioAssay.

Assay [1] in a line: HepG2 liver cancer cell viability effects, profiling panel, resazurin fluorescence, 24 h, PK04 Diversity Set (AID 1172). Also: test concentration not given here. The following applies: higher = more signal.
The nature of assay [2]: basal S. cerevisiae growth modulation, no modifier, primary screen, OD600, strain BY4716, 24 h, basal condition (AID 1173). The following applies: OD600, 24 h, higher = more signal, called active from +8 up or from −8 down.
A short description of assay [3]: MM1S myeloma cell viability, profiling panel, resazurin fluorescence, basal, 24 h, PK04 Diversity Set (AID 1174).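 Also: MM1S multiple myeloma cell line; test concentration not given here.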 The following applies: higher = more signal, called active from +8 up or from −8 down.
Assay [4] concerns the target Dihydroorotate dehydrogenase (quinone), mitochondrial (Plasmodium falciparum (isolate 3D7)) (UniProt Q08210). The assay can be described thus: PfDHODH enzyme inhibitors, primary screen, biochemical, C-terminal His tag, absorbance 600 nm (AID 1175).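 Also: recombinant parasite enzyme with a five histidine tag at its C terminus; test concentration not given here.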 The following applies: DCIP absorbance 600 nm, higher = more signal, called active from +8 up or from −8 down.
The nature of assay [5]: P. aeruginosa biofilm formation inhibitors, primary screen, strain PAO1, LB-PBS medium, absorbance 600 nm (AID 1176). Also: test concentration not given here. The following applies: P. aeruginosa PAO1 growth/biofilm, A600, 12 h; higher = more signal.
A short description of assay [6]: S. cerevisiae RM11-1a growth modifiers, primary screen, strain RM11-1a, OD600, basal, 24 h (AID 1177).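 Also: cultures grown under basal conditions with no added stressor; test concentration not given here.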 The following applies: OD600, 24 h, higher = more signal, called active from +8 up or from −8 down.
Assay [7] is described as follows: E. coli acrAB mutant growth effects, primary screen, E. coli filamentation inducers, strain DRC39, OD650, 24 h (AID 1178).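 Also: growth measured as culture turbidity by optical density at 650 nm; test concentration not given here.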 The following applies: higher = more signal, called active from +8 up or from −8 down.
Assay [8] in a line: E. coli acrAB mutant growth effects, primary screen, E. coli filamentation inducers, strain DRC39, OD650, 48 h (AID 1179).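 Also: screen aims at cell division blockers that make cells filament.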 The following applies: E. coli DRC39 delta-acrAB growth, higher = more signal, called active from +8 up or from −8 down.
The nature of assay [9]: RPMI8226 myeloma cell viability, profiling panel, resazurin fluorescence, basal, 24 h, PK04 Diversity Set (AID 1180).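 Also: RPMI8826 multiple myeloma cell line at 5000 cells per well; test concentration not given here.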 The following applies: higher = more signal. A general note: Resazurin is reduced to fluorescent resorufin, in cell work by metabolically active cells.
Assay [10] addresses E3 ubiquitin-protein ligase XIAP (Homo sapiens) (UniProt P98170). The assay can be described thus: XIAP binders, primary screen, biophysical, small-molecule microarray, fluorescence 635 nm (AID 1181).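 Also: score merges 667 nm emission and signal to noise over triplicate slides.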 The following applies: small-molecule microarray binding, higher = more signal.

Active and inactive are the calls of the source. Unless noted, no rule for the calls is given here.

Sequence of E3 ubiquitin-protein ligase XIAP (Homo sapiens) (P98170 whole entry, looked up): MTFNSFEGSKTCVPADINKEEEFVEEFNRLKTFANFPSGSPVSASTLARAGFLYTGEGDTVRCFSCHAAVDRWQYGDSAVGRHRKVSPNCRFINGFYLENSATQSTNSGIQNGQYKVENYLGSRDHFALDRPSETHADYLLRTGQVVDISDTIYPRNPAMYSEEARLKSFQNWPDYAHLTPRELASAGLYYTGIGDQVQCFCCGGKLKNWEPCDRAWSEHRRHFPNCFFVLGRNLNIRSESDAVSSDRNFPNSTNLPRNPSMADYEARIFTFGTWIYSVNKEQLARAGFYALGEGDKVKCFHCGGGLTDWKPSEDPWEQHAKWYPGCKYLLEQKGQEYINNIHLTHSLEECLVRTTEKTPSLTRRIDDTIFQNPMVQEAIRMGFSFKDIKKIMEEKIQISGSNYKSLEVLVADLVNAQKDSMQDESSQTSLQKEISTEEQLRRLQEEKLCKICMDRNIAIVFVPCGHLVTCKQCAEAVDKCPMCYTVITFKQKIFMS
Sequence of Dihydroorotate dehydrogenase (quinone), mitochondrial (Plasmodium falciparum (isolate 3D7)) (Q08210 whole entry, looked up): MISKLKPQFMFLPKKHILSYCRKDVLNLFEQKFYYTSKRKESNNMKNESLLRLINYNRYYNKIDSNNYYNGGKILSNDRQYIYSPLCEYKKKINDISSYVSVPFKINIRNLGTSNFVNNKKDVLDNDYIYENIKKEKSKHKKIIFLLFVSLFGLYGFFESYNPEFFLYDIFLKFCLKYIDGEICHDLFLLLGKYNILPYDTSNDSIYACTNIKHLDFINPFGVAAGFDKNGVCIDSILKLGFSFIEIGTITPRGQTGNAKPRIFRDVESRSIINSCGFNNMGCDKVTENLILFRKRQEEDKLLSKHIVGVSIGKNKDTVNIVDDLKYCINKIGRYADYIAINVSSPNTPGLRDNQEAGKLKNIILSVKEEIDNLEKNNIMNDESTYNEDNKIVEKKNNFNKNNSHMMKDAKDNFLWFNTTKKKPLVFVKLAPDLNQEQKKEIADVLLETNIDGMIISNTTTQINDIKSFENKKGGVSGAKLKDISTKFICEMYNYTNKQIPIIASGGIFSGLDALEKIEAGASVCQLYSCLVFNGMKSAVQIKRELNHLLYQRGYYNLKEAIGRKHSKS

Take `COC(=O)[C@@]1(Cc2ccc(F)cc2)[C@H]2c3cc(C(=O)N(C)C)n(Cc4c(CO)[nH]cc(C)c4=O)c3C[C@H]2CN1C(=O)c1ccccc1`: the z-score in [1] is -1.03; in [2] it was 0.966 (inactive); in assay [3], -1.72 (inactive); in assay [5] it was 1.79 (inactive); in assay [6], 0.986 (inactive); in assay [7], -0.0892 (inactive). Besides, the figures for the z-score in assay [8] and in [9] were -1.36 (inactive) and -0.932, respectively. Further, the composite z-score in assay [4] was -0.244 (inactive); in [10], 0.0153.

For `C=C(COC)C(=O)CC[C@H](OC(=O)c1cccnc1)c1ccc(CO)o1`, the z-score was -0.655 in assay [1]; -1.29 (inactive) in assay [2]; -0.317 (inactive) in assay [3]; 0.142 (inactive) in assay [5]; -0.663 (inactive) in [6]; -0.659 (inactive) in [7]. Also, the figures for the z-score in assay [8] and in assay [9] were -0.649 (inactive) and -0.732, respectively. Moreover, the composite z-score is -3.37 (inactive) in assay [4] and 0.0565 in assay [10].

With `COCCOC(=O)N1C(=O)[C@@]2(c3cc(C#CCC(C(=O)OC)C(=O)OC)ccc31)[C@H](C(=O)NC[C@H](O)c1ccccc1)[C@H]1C(=O)O[C@H](c3ccccc3)[C@H](c3ccccc3)N1[C@@H]2c1ccc(OCCO)cc1`, the z-score in assay [1] is -0.685; in [2] it was 2.05 (inactive); in assay [3], -0.0535 (inactive); in [5], 3.49 (inactive); in assay [6], 3.11 (inactive); in [7], 0.629 (inactive). The z-score in [8] is 0.453 (inactive); in assay [9], -0.291. The values for the composite z-score in assay [4] and in [10] were -0.429 (inactive) and 0.0806, respectively.

Regarding `CC(C)C(=C=CC[C@@H](O)c1cccc(OCCO)c1)C[C@@H](O)COCc1ccccc1`, the z-score in [1] was 0.564; in [2], -1.91 (inactive); in assay [3], 0.301 (inactive); in assay [5] it was 0.424 (inactive); in assay [6], -2.4 (inactive); in assay [7], 0.789 (inactive). For the same compound, the values for the z-score in assay [8] and in [9] were 0.633 (inactive) and 0.47, respectively. For the same compound, the composite z-score in assay [4] was -3.34 (inactive); in assay [10], -0.119.

For `C=C(CCCC)/C(=C/C[C@H](OC(C)=O)c1ccc(OCCO)cc1)c1cc(C(=O)OC)ccc1OC`, the z-score was 0.757 in assay [1]; -1.06 (inactive) in assay [2]; -0.0396 (inactive) in assay [3]; 0.825 (inactive) in [5]; -0.0587 (inactive) in assay [6]; 0.487 (inactive) in assay [7]. Also, the z-score is 0.371 (inactive) in assay [8] and 0.621 in [9]. In addition, the composite z-score in [4] was -0.793 (inactive); in assay [10], 0.0977.

For `O=C(CS)NCCCCCCNC(=O)[C@@H]1C[C@@H]2C(=O)NCC(=O)N2[C@@H]1c1ccc(O)cc1`, the z-score in assay [1] was 0.263; in assay [2] it was -0.185 (inactive); in assay [3], 0.426 (inactive); in assay [5] it was 0.171 (inactive); in assay [6], -1.97 (inactive); in assay [7], 0.858 (inactive). Further, the z-score in assay [8] is 1.62 (inactive); in assay [9], 0.0464. Besides, the composite z-score in [4] was -0.757 (inactive); in assay [10], -0.02.

Take `C=C(/C(=C/C[C@@H](OC(=O)c1ccncc1)c1cccc(OCCO)c1)c1cnc2ccccc2c1)C(C)C`: the z-score was -0.118 in assay [1]; -1.48 (inactive) in assay [2]; -0.59 (inactive) in assay [3]; 1.86 (inactive) in assay [5]; 0.152 (inactive) in [6]; -0.192 (inactive) in [7]. For the same compound, the z-score in assay [8] was -0.284 (inactive); in assay [9], 0.0866. The composite z-score in assay [4] is -5.68 (inactive); in assay [10], 0.227.

`CC(C)=CCCC(C)=CC(O)C1C=CC2C(=O)N(c3ccccc3)C(=O)C2N1Nc1ccccc1F` (stereo not given): the z-score was 0.856 in [1]; -1.18 (inactive) in assay [2]; 0.47 (inactive) in assay [3]; 0.505 (inactive) in assay [5]; -0.54 (inactive) in assay [6]; 0.131 (inactive) in assay [7]. Moreover, the z-score in [8] was 0.739 (inactive); in [9], 1.22. Also, the composite z-score in assay [4] was -0.323 (inactive); in [10], -0.21.

Regarding `COC(=O)c1c2oc(c1C(=O)OC)C(=O)N1CCC[C@H]1Cn1nncc1CN(Cc1ccccc1)C(=O)N[C@H](CO)CC2`, the z-score in assay [1] was 0.744; in [2], -3.62 (inactive); in assay [3], -0.0795 (inactive); in assay [5], -0.0513 (inactive); in assay [6], 0.738 (inactive); in assay [7], 0.663 (inactive). Further, the z-score in assay [8] is 0.836 (inactive); in [9], 0.343. Moreover, the composite z-score was 0.453 (inactive) in [4] and -0.0832 in [10].

As to `CS(=O)(=O)CCOC(=O)C1=CC(CCCO)=CC(C2CC2)N(Cc2cccc(OC(F)(F)F)c2)C=C1C(=O)OCCS(C)(=O)=O` (stereo not given), the z-score was 0.0407 in assay [1]; -2.55 (inactive) in [2]; 0.0932 (inactive) in assay [3]; 0.342 (inactive) in assay [5]; 0.416 (inactive) in assay [6]; 0.9 (inactive) in [7]. For the same compound, the z-score is 0.241 (inactive) in assay [8] and 0.329 in [9]. In addition, the composite z-score in [4] was -0.0527 (inactive); in [10], 0.0363.

Consider `CCOC(=O)C1=CCC(c2ccco2)N(S(=O)(=O)c2ccc(C)cc2)C1` (stereo not given), for which the z-score is 1.18 in assay [1]; -4.03 (inactive) in [2]; 0.123 (inactive) in assay [3]; -0.253 (inactive) in assay [5]; -0.749 (inactive) in assay [6]; 0.234 (inactive) in assay [7]. The z-score is 1.34 (inactive) in assay [8] and 0.769 in assay [9]. Further, the values for the composite z-score in assay [4] and in assay [10] were -2.2 (inactive) and 0.424, respectively.

For the compound `COCCOC(=O)N1C(=O)[C@@]2(c3cc(C#CC4(O)CCCCCC4)ccc31)[C@H](c1ccc(OCCO)cc1)N1[C@H](c3ccccc3)[C@H](c3ccccc3)OC(=O)[C@H]1[C@@H]2C(=O)Nc1nc2ccccc2s1`, the z-score in [1] was 1.39; in assay [2] it was 1.46 (inactive); in [3], -0.773 (inactive); in assay [5], 2.98 (inactive); in assay [6] it was 2.43 (inactive); in [7] it was -0.0994 (inactive). The z-score in assay [8] is -0.347 (inactive); in assay [9], -0.494. The composite z-score in [4] was -1.19 (inactive); in [10] it was 0.332.

For the compound `COC(=O)C(CC#Cc1ccc2c(c1)[C@]1(C(=O)N2)[C@H](C(=O)Nc2nc3ccccc3s2)[C@H]2C(=O)O[C@H](c3ccccc3)[C@H](c3ccccc3)N2[C@@H]1c1ccc(OCCO)cc1)C(=O)OC`, the z-score in assay [1] is 0.885; in assay [2], -0.0399 (inactive); in [3] it was 0.973 (inactive); in assay [5] it was 3.52 (inactive); in assay [6] it was -0.367 (inactive); in [7], 0.776 (inactive). Moreover, the z-score in assay [8] is 1.42 (inactive); in assay [9] it was -2.38. Moreover, the composite z-score in assay [4] was -3.07 (inactive); in assay [10] it was -0.0391.
